Data on 59 compounds can be found in PubChem BioAssay AID504467 (National Center for Advancing Translational Sciences (NCATS), 2011).

Molecules are shown by their SMILES. The campaign covered roughly 330,000 compounds. About 7,700 (2.3%) were called active. Not shown: some 26% with an inconclusive outcome. Calls come from the whole dose curve; as a rule, active = well fitted inhibition curve with a large enough effect; inconclusive = small, poorly fitted or top-dose-only effect, or effect the other way; inactive = flat fitted curve, though single readings scatter. Shown is part of a subset that was picked to be rich in actives. Entries that show only a call come without a potency.
Potency is the fitted concentration of half-maximal effect.

This assay is described as follows: qHTS screen for small molecules that inhibit ELG1-dependent DNA repair in human embryonic kidney (HEK293T) cells expressing luciferase-tagged ELG1. Note: nearly all actives have a fitted effect of over 55% in size. As to conditions: HEK293T ELG1-luciferase reporter, luminescence, 16 h, DNA damage induced by 5-fluorouridine; series mostly up to 46.1 µM. Summed up: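 5-Fluorouridine DNA damage + compound/DMSO, 2,000 cells/well, 16 h, 37 °C/5% CO2. ONE-Glo, 30 min RT, luminescence. Readout = decrease in reporter signal.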
For orientation: In qHTS, concentration-response curves come from the screen itself.
Regarding `Cc1noc(/C=C/N(C)C)c1S(=O)(=O)N1CCCC(C(=O)NCc2ccco2)C1` (centres undefined), the Potency entry is “inactive”.
The result for `Cc1c(C(=O)Nc2ccccc2Cl)oc2ccc(S(=O)(=O)N3CCC4(CC3)OCCO4)cc12` reads 3.66 µM (active).
For the compound `COc1ccccc1C(=O)N(Cc1ccc(C)o1)C1CCS(=O)(=O)C1` (centres undefined), the Potency entry is “inactive”.
Regarding `O=C(NC1CCN(Cc2ccccc2)CC1)c1c(F)cccc1F`, the Potency result was “inactive”.
As for `CCOc1ccc(NC(=O)C2CCN(C(=O)N3CCOc4ccccc43)CC2)cc1`, the Potency result is “inactive”.
Under `COC(=O)[C@]1(CC(C)C)N[C@H](c2ccc(SC3CCCCC3)cc2)[C@@H]2C(=O)N(C)C(=O)[C@@H]21` stands “inactive”; under `O=C(CCCN1C(=O)c2cccc3cccc(c23)C1=O)N1CCN(Cc2ccc3c(c2)OCO3)CC1`, 2.31 µM (active).
Regarding `Cc1ccc(CNC(=O)Cn2cnc3c(NCc4ccccc4)ncnc32)o1`, the Potency result is “inactive”.
Under `Cc1ccc(S(=O)(=O)N2[C@@H](c3ccccc3F)C(C(=O)O)=CC[C@H]2c2ccc(Cl)cc2)cc1` stands “inactive”; under `CC(NC(=O)c1ccccc1F)c1cccc2ccccc12` (centres undefined), “inactive”.
Under `O=C(COc1ccc([N+](=O)[O-])cc1Cl)Nc1ccc2[nH]c(=O)[nH]c2c1` stands “inactive”; under `Cc1ccccc1C(=O)N1CCC(C(=O)Nc2ccc(S(=O)(=O)N(C)C(C)C)cc2)CC1`, 16.4 µM (active); under `COc1ccc(-c2cc(C(=O)n3cnc4ccccc43)c3ccccc3n2)cc1`, “inactive”.
Under `CCc1nc(N2CCN(c3nc(C)cc(C)n3)CC2)c2oc3ccccc3c2n1` stands “inactive”; under `CCOCCCN(C)C1CCN(C(=O)c2oc3ccccc3c2NC(=O)COc2cccc(C)c2)CC1`, “inactive”.
On to `Cn1c(CNC(=O)c2ccco2)nnc1SCC(=O)N1CCN(c2ccccc2)CC1`, for which the Potency result was “inactive”.
The result for `COc1cc(OC)c(C(=O)OC(C)C(=O)Nc2cc(C(F)(F)F)ccc2Cl)cc1OC` (centres undefined) reads 14.6 µM (active); that for `Cc1ccc(S(=O)(=O)N2CCN(C(=O)COC(=O)CNC(=O)c3ccc(C(C)(C)C)cc3)CC2)c(C)c1`, “inactive”.
`COc1ccc(N(C(=O)c2snc(C(N)=O)c2N)C(C(=O)NC2CCCC2)c2ccc(C)o2)c(OC)c1` (centres undefined): the Potency entry is “inactive”.
Under `CC(Sc1nnc(-c2ccccc2F)n1C1CC1)C(N)=O` (centres undefined) stands “inactive”; under `O=C(NCC1CCCO1)c1cc(-c2ccccc2)nc2ccccc12` (centres undefined), “inactive”; under `CC(NCC(=O)Nc1cc(Cl)cc(Cl)c1)c1ccccc1` (centres undefined), “inactive”.
On to `O=C(CCc1nc2sc3c(c2c(=O)[nH]1)CCCC3)NCC(=O)Nc1ccccc1Br`, for which the Potency entry is “inactive”.
Take `COc1ccc(C(=O)C2CCCN(S(=O)(=O)c3cccc(C)c3)C2)c(C)c1` (centres undefined): the Potency entry was “inactive”.
With `COc1cccc(C(=O)Nc2ccc(N3CCN(C(=O)c4ccco4)CC3)cc2)c1`, the Potency is 13 µM (active).
The result for `CCN(CC)S(=O)(=O)c1ccc(N2CCOCC2)c(NC(=O)C(C)Oc2ccc(F)cc2)c1` (centres undefined) reads 8.2 µM (active); that for `Cc1ccn2c(=O)c(NC(=O)c3cccc4ccccc34)c(C)nc2c1`, 5.17 µM (active).
The result for `O=C(NNS(=O)(=O)c1ccc([N+](=O)[O-])cc1)C1CCCCC1` reads “inactive”; that for `O=C(CNC(=O)c1cccs1)N/N=C/c1cccc(Br)c1`, “inactive”.
Under `CN(CC1CCCO1)S(=O)(=O)c1ccc(C(=O)Nc2ccc([N+](=O)[O-])cc2)cc1` (centres undefined) stands 1.83 µM (active); under `CC1(c2ccccc2)NC(=O)N(CC(=O)N2CC(=O)Nc3ccccc32)C1=O` (centres undefined), “inactive”.
Turning to `O=S(=O)(c1ccc(SCc2ccc(Br)cc2)nc1)N1CCOCC1`, the Potency result was “inactive”.
The result for `COc1ccc(S(=O)(=O)N2CCCCC2)cc1NC(=O)COc1ccccc1` reads “inactive”; that for `CC(C)(C)NC(=O)C(c1ccc(Cl)cc1)N(CCO)C(=O)c1snc(C(N)=O)c1N` (centres undefined), “inactive”.
Regarding `CCC1Nc2ncnc(N3CCN(c4ccccc4)CC3)c2N(Cc2ccc(Cl)cc2)C1=O` (centres undefined), the Potency entry is “inactive”.
Under `CC(C)(C)NS(=O)(=O)NC(=O)C1=C(N2CCCC2)COC1=O` stands “inactive”; under `COc1cc(C(=O)NC2CCN(Cc3ccccc3)CC2)cc(Cl)c1OC(C)C`, “inactive”; under `Cc1ccc(S(=O)(=O)N2CCCC(C(=O)N3CCN(C)CC3)C2)cc1` (centres undefined), “inactive”.
The result for `COc1ccc(C2=NS(=O)(=O)N(C)C(C(=O)N(C)Cc3ccccc3)=C2)cc1` reads “inactive”; that for `CCCOP(=O)(c1ccc(N(C)C)cc1)C(O)c1cc(OC)c(OC)c(OC)c1` (centres undefined), “inactive”.
As for `Cc1ccc(C2=NN(C(=O)COc3ncnc4ccccc34)C(c3ccco3)C2)cc1` (centres undefined), the Potency entry is “inactive”.
As to `CC(=O)Nc1ccc(Nc2c3ccccc3nc3ccccc23)cc1`, the Potency result was “inactive”.
The result for `CC[C@]12c3[nH]c4cc(CCC(=O)N(C)C)ccc4c3CCN1C(=O)[C@@H](CC(=O)NCCCn1ccnc1)C[C@@H]2C(=O)N1CCN(C(=O)C2CC2)CC1` reads “inactive”; that for `CCC(=O)Nc1ccc(C(=O)N2CCN(C(=O)c3ccco3)CC2)cc1`, “inactive”.
On to `Cc1noc(C)c1C(=O)N1CCOCC1`, for which the Potency result was “inactive”.
Under `Cn1c(CC(=O)NNC(=O)c2ccccc2F)nc2ccccc21` stands “inactive”; under `Cc1ncoc1C(=O)N1CCCC(C(=O)c2ccc3c4c(cccc24)CC3)C1` (centres undefined), 16.4 µM (active).
Regarding `COc1ccc2nc3n(c(=O)c2c1)-c1cc(C)ccc1C(=O)NC3Cc1ccc(O)cc1` (centres undefined), the Potency result is “inactive”.
Under `N#C/C(=C(/O)COc1cccc2ccccc12)c1nc2ccccc2[nH]1` stands “inactive”; under `CCn1c(Cc2ccc(OC)cc2)nnc1SCC(=O)Nc1ccc(N2CCOCC2)cc1`, “inactive”; under `CCCCC(=O)Nc1nnc(S(=O)(=O)N(C)Cc2ccco2)s1`, “inactive”.
Under `COc1ccc(C)cc1NC(=O)CSc1cccc[n+]1[O-]` stands “inactive”; under `CC(C)[C@H](NC(=O)N1c2ccccc2NC(=O)[C@@H]1C(C)C)C(=O)N[C@H](C(=O)O)c1ccccc1`, “inactive”.
With `CCOCCCN(C)C1CCN(C(=O)c2oc3ccccc3c2NC(=O)Cc2cccc([N+](=O)[O-])c2)CC1`, the Potency entry was “inactive”.
In the case of `C=C(C)COc1ccc(-c2ncncc2-c2ccc(OC)cc2)c(O)c1`, the Potency was 16.4 µM (active).
The result for `COc1ccccc1N1CCN(C(=O)C2Cc3ccccc3CN2C(=O)c2ccco2)CC1` (centres undefined) reads “inactive”.
For `COc1ccc(CC(=O)Nc2c(C(N)=O)oc3ccccc23)cc1`, the Potency result is “inactive”.
The result for `Cn1c(=O)c2c(nc(N/N=C/c3cccs3)n2Cc2ccc(Br)cc2)n(C)c1=O` reads 20.6 µM (active).
Under `CC(C)=CCCC(C)CN1CCC(n2nccc2NC(=O)c2ccccc2)CC1` (centres undefined) stands “inactive”.
